Measured values from PubChem BioAssay AID1671202 (University of Kansas High Throughput Screening Laboratory, 2021).
Several values for one entry are separate records, joined by “and”; a condition that tells them apart may be missing. Equal values may be shown once. The whole screen tested about 190,000 compounds, of which about 6,900 (3.6%) were called active. No stated cut-off is given here; in the data, active means inhibition above about 50%; inactive means the rest. Shown is part of a subset that was picked to be rich in actives. Some structures have more than one record in an assay (separate samples or runs), and their calls can disagree.

Each molecule was assayed against Huntingtin (Homo sapiens) (UniProt P42858) (assay: mutant huntingtin-calmodulin interaction inhibitors – biochemical, AlphaScreen, primary screen (AID 1671202;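 further: 0% = both proteins with DMSO and 100% = one protein alone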)). Settings: AlphaScreen His-mHTT/GST-CaM binding, luminescence; at 15 µM, stronger effect = higher value.
Huntingtin (Homo sapiens), sequence (P42858 whole entry, looked up, stated change not applied): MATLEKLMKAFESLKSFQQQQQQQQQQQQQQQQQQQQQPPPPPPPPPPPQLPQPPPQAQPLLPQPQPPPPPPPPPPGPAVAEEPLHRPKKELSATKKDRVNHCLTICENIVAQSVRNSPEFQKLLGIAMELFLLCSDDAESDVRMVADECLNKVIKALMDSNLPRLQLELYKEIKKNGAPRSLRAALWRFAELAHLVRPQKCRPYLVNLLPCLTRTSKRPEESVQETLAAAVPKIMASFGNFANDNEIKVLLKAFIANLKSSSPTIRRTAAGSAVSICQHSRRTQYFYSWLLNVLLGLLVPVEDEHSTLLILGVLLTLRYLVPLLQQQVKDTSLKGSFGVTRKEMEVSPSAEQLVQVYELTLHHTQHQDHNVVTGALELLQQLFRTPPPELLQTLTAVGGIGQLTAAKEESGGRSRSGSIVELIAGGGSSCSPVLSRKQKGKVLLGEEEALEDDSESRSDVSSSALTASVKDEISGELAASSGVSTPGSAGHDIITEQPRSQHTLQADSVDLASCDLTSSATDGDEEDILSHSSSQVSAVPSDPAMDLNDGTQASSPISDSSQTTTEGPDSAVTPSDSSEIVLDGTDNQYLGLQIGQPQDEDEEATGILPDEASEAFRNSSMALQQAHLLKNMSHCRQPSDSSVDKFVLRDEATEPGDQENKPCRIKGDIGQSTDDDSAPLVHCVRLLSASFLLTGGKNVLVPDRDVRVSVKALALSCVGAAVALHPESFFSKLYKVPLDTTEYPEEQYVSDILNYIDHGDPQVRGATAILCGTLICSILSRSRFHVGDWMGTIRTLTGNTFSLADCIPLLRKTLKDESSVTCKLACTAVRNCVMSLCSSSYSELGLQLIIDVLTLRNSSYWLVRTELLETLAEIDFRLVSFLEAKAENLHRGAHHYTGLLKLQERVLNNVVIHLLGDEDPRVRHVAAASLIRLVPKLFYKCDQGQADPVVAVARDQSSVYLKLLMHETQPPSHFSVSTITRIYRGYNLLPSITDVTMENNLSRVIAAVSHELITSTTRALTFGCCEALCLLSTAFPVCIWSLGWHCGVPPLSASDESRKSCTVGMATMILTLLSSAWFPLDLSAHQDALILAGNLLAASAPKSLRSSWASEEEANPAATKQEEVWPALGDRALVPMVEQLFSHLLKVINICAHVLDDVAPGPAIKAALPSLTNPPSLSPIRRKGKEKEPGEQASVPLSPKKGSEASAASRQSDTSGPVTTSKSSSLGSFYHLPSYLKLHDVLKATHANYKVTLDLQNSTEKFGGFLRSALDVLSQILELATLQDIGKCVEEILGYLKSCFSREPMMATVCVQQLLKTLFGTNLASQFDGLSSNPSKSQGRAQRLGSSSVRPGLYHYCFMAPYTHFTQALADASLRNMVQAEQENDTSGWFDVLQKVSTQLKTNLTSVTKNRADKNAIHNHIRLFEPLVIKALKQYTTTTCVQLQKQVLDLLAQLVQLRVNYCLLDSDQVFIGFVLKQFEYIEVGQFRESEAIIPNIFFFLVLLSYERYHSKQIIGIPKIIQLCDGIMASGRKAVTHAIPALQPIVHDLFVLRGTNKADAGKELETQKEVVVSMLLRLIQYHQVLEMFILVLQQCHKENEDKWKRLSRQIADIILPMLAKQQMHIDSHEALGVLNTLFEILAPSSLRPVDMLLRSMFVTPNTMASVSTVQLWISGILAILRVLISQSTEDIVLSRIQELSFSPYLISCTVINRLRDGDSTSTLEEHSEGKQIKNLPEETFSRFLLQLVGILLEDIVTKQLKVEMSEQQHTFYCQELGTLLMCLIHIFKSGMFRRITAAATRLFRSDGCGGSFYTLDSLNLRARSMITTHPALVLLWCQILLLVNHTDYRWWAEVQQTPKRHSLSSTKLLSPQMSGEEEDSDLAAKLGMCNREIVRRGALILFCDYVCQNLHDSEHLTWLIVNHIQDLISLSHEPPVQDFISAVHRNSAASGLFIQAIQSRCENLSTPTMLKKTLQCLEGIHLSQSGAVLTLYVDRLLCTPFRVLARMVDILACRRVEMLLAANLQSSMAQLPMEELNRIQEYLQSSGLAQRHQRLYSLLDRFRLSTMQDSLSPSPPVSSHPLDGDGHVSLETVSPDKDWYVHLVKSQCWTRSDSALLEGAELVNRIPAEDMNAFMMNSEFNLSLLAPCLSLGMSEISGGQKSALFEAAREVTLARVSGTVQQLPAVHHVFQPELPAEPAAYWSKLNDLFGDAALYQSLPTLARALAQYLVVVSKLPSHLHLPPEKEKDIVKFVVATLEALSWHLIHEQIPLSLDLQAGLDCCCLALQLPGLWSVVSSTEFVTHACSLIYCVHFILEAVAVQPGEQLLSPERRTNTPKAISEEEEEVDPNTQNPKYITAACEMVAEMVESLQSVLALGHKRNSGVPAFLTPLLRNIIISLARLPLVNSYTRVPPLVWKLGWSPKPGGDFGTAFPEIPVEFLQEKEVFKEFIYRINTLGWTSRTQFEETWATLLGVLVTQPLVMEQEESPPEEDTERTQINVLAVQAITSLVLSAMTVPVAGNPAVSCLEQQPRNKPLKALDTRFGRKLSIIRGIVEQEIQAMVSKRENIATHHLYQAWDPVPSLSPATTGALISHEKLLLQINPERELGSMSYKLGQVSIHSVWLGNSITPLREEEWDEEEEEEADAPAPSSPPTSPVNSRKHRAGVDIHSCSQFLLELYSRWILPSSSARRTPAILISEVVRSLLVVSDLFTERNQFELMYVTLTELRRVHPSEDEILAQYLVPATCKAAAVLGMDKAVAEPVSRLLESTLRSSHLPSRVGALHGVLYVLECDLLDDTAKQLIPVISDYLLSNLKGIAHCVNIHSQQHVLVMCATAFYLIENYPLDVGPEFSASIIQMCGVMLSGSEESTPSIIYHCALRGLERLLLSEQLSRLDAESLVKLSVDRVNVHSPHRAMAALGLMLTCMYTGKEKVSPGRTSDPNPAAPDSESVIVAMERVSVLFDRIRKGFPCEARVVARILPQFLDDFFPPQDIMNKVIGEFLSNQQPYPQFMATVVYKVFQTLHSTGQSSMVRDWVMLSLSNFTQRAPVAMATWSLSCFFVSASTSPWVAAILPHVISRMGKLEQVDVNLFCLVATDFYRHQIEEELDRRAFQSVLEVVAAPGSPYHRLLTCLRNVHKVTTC

| SMILES | inhibition |
| --- | --- |
| O=C(O)/C(=C\c1cccc([N+](=O)[O-])c1)NC(=O)c1ccco1 | -2.8% (inactive) |
| COc1ccc(CNC(=O)CC2CCN(C(=O)c3[nH]c(C)c(C)c3C)CC2)cc1 | 11.4% (inactive) |
| O=C1CC[C@@]23CCCN2C(=O)CCC[C@H]3[C@H]1Cc1ccccc1 | 1.2% (inactive) |
| Cc1cc(C)c(C(=O)Nc2nc3ccc(S(C)(=O)=O)cc3s2)c(C)c1 | -1.4% (inactive) |
| COc1cccc2cc(C(=O)NCCn3ccnc3C)oc12 | -8.3% (inactive) |
| COC(=O)Nc1nc(CC(=O)NCc2nc3ccccc3[nH]2)cs1 | -0.6% (inactive) |
| O=c1[nH]c(-c2ccccc2)cn1-c1cccc(C(F)(F)F)c1 | 12% (inactive) |
| O=C(c1cnc(-c2ccccc2)nc1N1CCSCC1)N1CCCCC1 | 18.3% (inactive) |
| Cc1ccc2c(c1)CCN1C(=O)CN(S(=O)(=O)c3cccc(Cl)c3C)CC21 (stereo not given) | 61.2% (active) |
| COc1cccc(OC)c1C(=O)Nc1sc2c(c1C(N)=O)CCCC2 | 25.3% (inactive) |
| COc1ccc(OC)c(Nc2ncc3c(n2)CCN(Cc2ccccc2)C3)c1 | 10.5% (inactive) |
| O=C(NCc1cccc(F)c1)c1cc2n(n1)CCCN(Cc1ccc(Cl)cc1)C2=O | 16.8% (inactive) |
| Cc1noc(-c2nn(C)c3c2CN(C(=O)Nc2cccc(C(F)(F)F)c2)CC3)n1 | 28.3% (inactive) |
| O=C1CCCC2=C1C(c1cccc(Br)c1)n1nc(-c3ccccc3)nc1N2 (stereo not given) | -1.86% (inactive) |
| Cc1ccc(NC(=O)C2CC(=O)N(CCc3c[nH]c4ccc(Cl)cc34)C2)c(C)c1 (stereo not given) | 65% (active) |
| Cc1cccc(C(=O)N2CCN(c3nc4ccccc4n(CC(C)C)c3=O)CC2)c1 | -13.3% (inactive) |
| CC(C)n1c(COc2ccccc2)nc2ccccc21 | -16% (inactive) |
| CCn1c(SCc2ccccc2F)nnc1-c1cccc([N+](=O)[O-])c1 | 13.8% (inactive) |
| Cc1ccc2c(c1)C(c1ccc(F)cc1)N(C(=O)c1ccc(C)c(C)c1)CC(=O)N2 (stereo not given) | 69% (active) |
| O=C1C(Nc2ccc(Br)cc2)=CC(=NS(=O)(=O)c2cccs2)c2ccccc21 | 80% (active) |

| SMILES | inhibition |
| --- | --- |
| Cn1nc(COc2ccccc2)c2c1CCN(C(=O)Nc1ccccc1F)C2 | 16.9% (inactive) |
| Cc1cc(C)cc(NC(=O)NC2CCN(c3ccccc3)C2=O)c1 (stereo not given) | -6.4% (inactive) |
| O=C(Cc1nnc(-c2cccc(F)c2)o1)N1CCOCC1 | -5.8% (inactive) |
| N=C1S/C(=C\c2ccc(-c3ccccc3[N+](=O)[O-])o2)C(=O)N1c1ccc2c(c1)OCO2 | 26% (inactive) |
| O=C(Cc1ccc(Cl)cc1)N1CCN(c2ccc(Cl)cc2[N+](=O)[O-])CC1 | 58.1% (active) and 44% (inactive) |
| Cn1nccc1C(=O)N1CCCC1c1cccc(F)c1 (stereo not given) | -3.94% (inactive) |
| Cc1cccc(-n2nc3c(c2NC(=O)c2cccc(Cl)c2)CS(=O)(=O)C3)c1C | 16% (inactive) |
| Cc1nc(-c2cccs2)c(CCC(=O)Nc2cccc3cccnc23)s1 | 8.1% (inactive) |
| Cc1cc2c(cc1C)NC1(C[C@H]3CCC(=O)N4CC[C@@H](C1)[C@@H]34)C(=NC(C)(C)CC(C)(C)C)N2 (stereo not given in full) | 96.4% (active) |
| COc1ccc(C2=NN(C(=O)CN3CCN(C)CC3)C(c3ccccc3C)C2)cc1 (stereo not given) | 42% (inactive) |
| O=C1CN(C(=O)c2ccccc2F)C(c2ccc(F)cc2)c2cc(F)ccc2N1 (stereo not given) | -4% (inactive) |
| Cc1oc2c(Cl)c(Cl)c(O)cc2c1[N+](=O)[O-] | 32% (inactive) |
| CC(C)=CCOc1ccc2cc(-c3ccccc3)c(=O)oc2c1 | -45.3% (inactive) |
| CCN(Cc1ccccc1)C(=O)c1ccccc1Cl | -7.8% (inactive) |
| Cc1ccc2c(c1)-c1c(ssc1=Nc1ccc(Cl)cc1Cl)C(C)(C)N2 | 73.7% (active) |
| CSc1cccc(NC(=O)c2ncn[nH]2)c1 | 0.6% (inactive) |
| O=C(c1ccc(C(F)(F)F)s1)N1CCc2c(nc3cc(-c4ccccc4)[nH]n3c2=O)C1 | 42.1% (inactive) |
| Clc1ccc(-c2csc(Nc3ncccn3)n2)cc1 | -1% (inactive) |
| CN(C)c1ccc(C(O)(c2ccccc2)c2ccccc2)cc1 | 76% (active) |
| COc1cc(C=C(C#N)c2nc(-c3ccc4c(c3)OCO4)cs2)cc(OC)c1OC(C)=O | -4.5% (inactive) |

| SMILES | inhibition |
| --- | --- |
| CN(C)c1ncccc1NC(=O)c1ccc(C#N)cc1 | 4.1% (inactive) |
| O=C(NCCc1ccc(Cl)cc1)c1cnn2c3c(cnc12)CCCC3 | -0.73% (inactive) |
| O=C(NC(Nc1cccc([N+](=O)[O-])c1)C(Cl)(Cl)Cl)c1ccc(Br)cc1 (stereo not given) | 76% (active) |
| COc1cc([N+](=O)[O-])ccc1N=Cc1c(C)[nH]n(-c2ccc(C)c(C)c2)c1=O | 11% (inactive) |
| Cc1n[nH]c(C)c1S(=O)(=O)N1CCC(C(=O)Nc2ccc(Br)cc2)CC1 | -8% (inactive) |
| O=C1CC(c2cccs2)CC2=C1C(c1cccc(Cl)c1)Nc1ccccc1N2 (stereo not given) | 26% (inactive) |
| O=C(c1cccc2[nH]cc(CN3CCCC3)c12)N1CCN(c2ccccc2)CC1 | 54.3% (active) |
| CCOc1ccc(/C=C(\C#N)c2nc3ccc(C)cc3[nH]2)cc1OC | 5.8% (inactive) |
| CC(C)(C)C1=CC(=Nc2ccccc2N)C=C(C(C)(C)C)C1O (stereo not given) | 97% (active) |
| O=C(Nc1ccccc1[N+](=O)[O-])c1c(F)cccc1F | 2.8% (inactive) |
| COc1ccccc1NC(CNS(=O)(=O)c1ccc(Cl)cc1)c1ccccc1 (stereo not given) | 64% (active) |
| Cc1ccc(NC(=O)c2cnn3c2NC(c2ccco2)CC3C(F)(F)F)cc1C (stereo not given) | -4% (inactive) |
| COCCCNC(=O)C1(C)CCC(=O)N1Cc1ccc(C)cc1 (stereo not given) | 3.12% (inactive) |
| CN(C(=O)Cc1c[nH]c2ccccc12)C1(C(=O)NC2CCCCC2)CCCCC1 | 6% (inactive) |
| CC(=O)NC(Cc1c[nH]c2ccccc12)C(=O)O (stereo not given) | 3.4% (inactive) |
| O[C@H]1C[C@H](c2ccc(Cl)cc2)N(Cc2cccs2)C[C@@H]1n1cc(C2CC2)nn1 | 100% (active) |
| COc1ccc(C2C(=C(O)c3ccc(Cl)cc3)C(=O)C(=O)N2CCCN(C)C)c(OC)c1 (stereo not given) | -4.4% (inactive) |
| O=C1OC(c2ccccc2)=C/C1=C/c1cccn1-c1cccc([N+](=O)[O-])c1 | 77% (active) |
| CCS(=O)(=O)N1CCCC(OCc2nc(CCOC)no2)C1 (stereo not given) | -8.91% (inactive) |
| CCOc1ccc(-c2ccc(N3CCN(C(=O)Cn4cnc5ccccc54)CC3)nn2)cc1 | 14.5% (inactive) |
